# From the supplement of paper PMC6607015
# Where a name gives a salt, the structure may show the parent alone.
# Key:
# Conditions in all cases: compound concentration in added solution (µM; 5 µl added to 20 µl cells): 10; 18 h
# A431 [1] = assay: LBPA endosome anti-LBPA integrated intensity (sum per cell), Z-score; higher = more LBPA staining
# How it was run: (§1)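 Each value is a Z-score normalised in AcuityXpress from per-cell integrated LBPA or filipin intensity, taken over the whole cell or within LBPA endosomes. Duplicate 384-well imaging plates held 5 µl of 10 µM compound solution, onto which 3,500 HeLa MZ or A431 cells in 20 µl were seeded per well. After 18 h the cells were fixed in 4% PFA, stained with 6C4 anti-LBPA antibody, filipin, propidium iodide and CellTracker green, imaged four times per well at 20× and segmented in MetaXpress.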
# HeLa MZ [2] = assay: as above
# How it was run: as §1
# A431 [3] = assay: whole-cell filipin (free cholesterol) integrated intensity, Z-score; higher = more cholesterol staining
# How it was run: as §1
# HeLa MZ [4] = assay: as above
# How it was run: as §1
# A431 [5] = assay: filipin (cholesterol) integrated intensity within LBPA endosomes, Z-score; higher = more cholesterol in LBPA endosomes
# How it was run: as §1
# HeLa MZ [6] = assay: as above
# How it was run: as §1
SMILES,LBPA endosome anti-LBPA integrated intensity (z-score) (A431 [1]),LBPA endosome anti-LBPA integrated intensity (z-score) (HeLa MZ [2]),whole-cell filipin (z-score) (A431 [3]),whole-cell filipin (z-score) (HeLa MZ [4]),filipin (z-score) (A431 [5]),filipin (z-score) (HeLa MZ [6])
Cc1cc(CC(=O)O)n(C)c1C(=O)c1ccc(Cl)cc1 [Zomepirac sodium salt],-0.359,0.635,-0.277,0.00846,-0.413,-0.439
OC(c1cc(C(F)(F)F)nc2c(C(F)(F)F)cccc12)C1CCCCN1 (centres undefined) [Mefloquine hydrochloride],2,-0.429,0.872,-0.477,1.56,1.56
CN(CCCCCCCCCCN(C)C(=O)Oc1cccc([N+](C)(C)C)c1)C(=O)Oc1cccc([N+](C)(C)C)c1 [Demecarium bromide],-0.223,-0.152,-0.139,-0.617,-0.179,-0.595
CCN(CCO)CCCC(C)Nc1ccnc2cc(Cl)ccc12 (centres undefined) [Hydroxychloroquine sulfate],0.14,1.98,-0.556,0.249,-0.241,0.821
CCCCCN(CCCCC)C(=O)C(CCC(=O)O)NC(=O)c1ccc(Cl)c(Cl)c1 (centres undefined) [Lorglumide sodium salt],-0.556,0.0228,-0.478,-0.52,-0.482,-0.502
CCCN(CCC)CCc1cccc2c1CC(=O)N2 [Ropinirole HCl],-0.0677,0.764,-0.368,0.26,-0.342,0.248
COc1ccc2[nH]cc(CCNC(C)=O)c2c1 [Melatonin],-0.518,0.193,-0.621,-0.435,-0.528,-0.543
Nc1ccc(/N=N/c2ccccc2)c(N)n1 [Phenazopyridine hydrochloride],-0.183,0.466,-0.169,-0.724,-0.32,-0.502
C[C@H](CCC(=O)O)[C@H]1CC[C@H]2[C@@H]3C(=O)C[C@@H]4CC(=O)CC[C@]4(C)[C@H]3CC(=O)[C@]12C [Dehydrocholic acid],-0.567,-0.186,-0.785,-0.553,-0.549,-0.532
COc1ccc(OC)c(C(O)CNC(=O)CN)c1 (centres undefined) [Midodrine hydrochloride],-0.477,-0.609,-0.887,-1.05,-0.605,-0.723
Nc1nc2c(ncn2COC(CO)CO)c(=O)[nH]1 [Ganciclovir],-0.282,0.382,-0.0797,0.0803,-0.332,-0.411
O=C(COc1ccc(Cl)cc1)N1CCN(Cc2ccc3c(c2)OCO3)CC1 [Fipexide hydrochloride],-0.365,0.298,-0.792,-0.7,-0.47,-0.495
CO[C@@]1(NC(=O)C(C(=O)O)c2ccc(O)cc2)C(=O)N2C(C(=O)O)=C(CSc3nnnn3C)CO[C@@H]21 (some centres undefined) [Moxalactam disodium salt],-0.477,0.127,-0.129,0.413,-0.413,-0.25
CCOc1cc(CC(=O)N[C@@H](CC(C)C)c2ccccc2N2CCCCC2)ccc1C(=O)O [Repaglinide],-0.598,-1.05,0.149,0.153,-0.42,-0.591
CC(C)(C#N)c1cc(Cn2cncn2)cc(C(C)(C)C#N)c1 [Anastrozole],-0.573,-1.31,-0.205,-0.00341,-0.428,-0.659
Nc1nc(=O)c2nc(CNc3ccc(C(=O)N[C@@H](CCC(=O)O)C(=O)O)cc3)cnc2[nH]1 [Folic acid],-0.628,-1.15,-0.811,-0.635,-0.597,-0.671
CCCN[C@H]1CCc2nc(N)sc2C1 [Pramipexole],-0.166,0.761,0.197,0.182,-0.247,-0.149
CN(C)CCCN1c2ccccc2CCc2ccccc21 [Imipramine hydrochloride],0.746,0.11,0.885,-0.699,1.08,0.828
CNC(C)CCC=C(C)C (centres undefined) [Isometheptene mucate],-0.484,-0.292,0.117,-0.234,-0.458,-0.578
CC#C[C@]1(O)CC[C@H]2[C@@H]3CCC4=CC(=O)CCC4=C3[C@@H](c3ccc(N(C)C)cc3)C[C@@]21C [Mifepristone],-0.423,0.259,-0.703,-0.6,-0.386,-0.393
N=C(N)NCC1COC2(CCCCC2)O1 (centres undefined) [Guanadrel sulfate],-0.435,-0.453,-0.472,-0.401,-0.413,-0.438
O=C1C(O)=C([C@H]2CC[C@H](c3ccc(Cl)cc3)CC2)C(=O)c2ccccc21 [Atovaquone],-0.63,-0.824,-0.408,-0.361,-0.555,-0.654
CC(=O)NCCCS(=O)(=O)O [Acamprosate calcium],-0.335,0.472,-0.555,-0.465,-0.407,-0.547
CC(C)NCC(O)COc1ccc(CCOCC2CC2)cc1 (centres undefined) [Betaxolol hydrochloride],2.57,2.19,0.139,-0.283,0.614,0.292
